Measured values published in PubChem BioAssay (NCI).
Compounds without any hit were thinned out: in the full panel of roughly 79,000, 15% have a hit. The source made the active and inactive calls. Cut-off read from the data, not from the text of the source: active = growth inhibition above about 70%; inactive = the rest.

Legend:
[1] = NCI Yeast Anticancer Drug Screen. Data for the rad52 strain (AID 147);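 note: 0% = growth of vehicle-treated control cultures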; settings: S. cerevisiae rad52 mutant growth inhibition, active compounds read high
Procedure, shortened: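 Growth of repair-deficient yeast cells was compared between compound-treated and vehicle-treated cultures to give percent inhibition.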

[2] = NCI Yeast Anticancer Drug Screen. Data for the wt1 strain (AID 149);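 note: 0% = growth of vehicle-treated wt1 cultures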; settings: S. cerevisiae wt1 strain (SPY 50644) growth inhibition, active compounds read high
Procedure, shortened: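 Each compound is tested on wt1 yeast and the loss of growth versus vehicle gives the inhibition value.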

[3] = NCI Yeast Anticancer Drug Screen. Data for the rad50EPP+ strain (AID 151);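 note: 0% = growth of vehicle-treated control cultures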; settings: S. cerevisiae rad50 mutant strain, active compounds read high
Procedure, shortened: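 Measured: growth inhibition of rad50EPP+ yeast. Reference: vehicle-treated controls. Screen uses strains with defined genetic alterations in DNA damage repair or cell cycle control.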

[4] = NCI Yeast Anticancer Drug Screen. Data for the mgt1 strain (AID 153); settings: S. cerevisiae mgt1 mutant growth inhibition, active compounds read high
Procedure, shortened: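 Compounds were applied to mgt1 mutant yeast, and growth was then compared against vehicle-treated control cultures to give percent inhibition.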

[5] = NCI Yeast Anticancer Drug Screen. Data for the rad50 strain (AID 155);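 note: 0% = growth of vehicle-only cultures of the same strain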; settings: S. cerevisiae rad50 strain growth inhibition, active compounds read high
Procedure, shortened: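 Vehicle-treated cultures provide the reference for the growth inhibition reported for compound-exposed, repair-deficient yeast.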

[6] = NCI Yeast Anticancer Drug Screen. Data for the mec2-1 strain (AID 157); settings: S. cerevisiae mec2-1 strain, active compounds read high
Procedure, shortened: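 Compounds were applied to mec2-1 yeast cells. Their growth was then compared with that of vehicle-treated cultures to give growth inhibition.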

[7] = NCI Yeast Anticancer Drug Screen. Data for the rad14 strain (AID 159);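 note: 0% = growth of vehicle-treated control cultures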; settings: S. cerevisiae rad14 strain growth inhibition, active compounds read high
Procedure, shortened: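 Inhibition of growth is reported for a repair-deficient yeast mutant following compound treatment, calculated relative to cultures that received vehicle.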

[8] = NCI Yeast Anticancer Drug Screen. Data for the sgs1 mgt1 strain (AID 161);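 note: 0% = growth of cultures given vehicle only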; settings: S. cerevisiae sgs1 mgt1 strain, active compounds read high
Procedure, shortened: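 Yeast cells carrying a defined DNA-repair defect were exposed to test compounds. Growth inhibition was measured relative to vehicle-treated controls.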

[9] = NCI Yeast Anticancer Drug Screen. Data for the CLN2oe strain (AID 163);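 note: 0% = growth of vehicle-only control cultures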; settings: S. cerevisiae CLN2oe strain, active compounds read high
Procedure, shortened: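 Cells of an engineered yeast line with disturbed cell-cycle regulation are treated with compound. Inhibition of growth is then calculated relative to the vehicle-treated reference.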

[10] = NCI Yeast Anticancer Drug Screen. Data for the cln2 rad14 strain (AID 165);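 note: 0% = growth equal to vehicle treated cultures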; settings: S. cerevisiae cln2 rad14 strain, active compounds read high
Procedure, shortened: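 Strain: cln2 rad14 yeast, altered in cell cycle control and DNA damage repair. Read-out: growth inhibition vs vehicle.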

[11] = NCI Yeast Anticancer Drug Screen. Data for the bub3 strain (AID 167); settings: S. cerevisiae bub3 mutant strain, active compounds read high
Procedure, shortened: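 Mutant yeast screening strain plus compound; vehicle-treated cultures serve as the 0% inhibition reference.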

[12] = NCI Yeast Anticancer Drug Screen. Data for the wt2 strain (AID 169); settings: S. cerevisiae wt2 strain growth inhibition, active compounds read high
Procedure, shortened: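 Growth of compound-treated yeast is measured and expressed as inhibition relative to vehicle-only controls.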

[13] = NCI Yeast Anticancer Drug Screen. Data for the mlh1 strain (AID 171);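 note: 0% = growth of vehicle-treated control cultures of the same strain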; settings: S. cerevisiae mlh1 strain growth inhibition, active compounds read high
Procedure, shortened: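 Test agents were incubated with yeast bearing a defined DNA damage repair or cell cycle control alteration; values are growth inhibition normalised to vehicle-treated cultures.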

[14] = NCI Yeast Anticancer Drug Screen. Data for the sgs1 strain (AID 173);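 note: 0% = growth of vehicle-only control cultures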; settings: S. cerevisiae sgs1 mutant, active compounds read high
Procedure, shortened: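 Strain with an altered DNA repair or cell cycle pathway exposed to compound. Growth then measured. Value = inhibition versus vehicle control.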

[15] = NCI Yeast Anticancer Drug Screen. Data for the mlh1 rad18 strain (AID 175); settings: S. cerevisiae mlh1 rad18 strain growth inhibition, active compounds read high
Procedure, shortened: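 A repair-deficient yeast strain is exposed to test compound, and growth is scored relative to vehicle-treated controls.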

[16] = NCI Yeast Anticancer Drug Screen. Data for the rad18 strain (AID 177); settings: S. cerevisiae rad18 mutant growth inhibition, active compounds read high
Procedure, shortened: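 DNA-repair-defective yeast; compound treatment; growth inhibition scored against vehicle.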

[17] = at 5.0 µM (retest, dose inferred, filed as 0.5)
[18] = at 50.0 µM (retest, dose inferred, filed as 5.0)

Measured: growth inhibition

O=[N+]([O-])/C=C/c1ccc2ccccc2c1
inactive: [1]; at 1.2 µM 28% | [2]; at 1.2 µM -1% | [2]; at 3.7 µM 7% | [3]; at 1.2 µM 67% | [4]; at 1.2 µM -1% | [4]; at 3.7 µM 61% | [5]; at 1.2 µM 33% | [5]; [17] 1% | [6]; at 1.2 µM 2% | [6]; [17] 33% | [7]; at 1.2 µM 11% | [8]; [17] -35% | [9]; at 1.2 µM 4% | [9]; at 3.7 µM 53% | [11]; at 1.2 µM 6% | [11]; at 3.7 µM 61% | [12]; at 1.2 µM -5% | [12]; at 3.7 µM 18% | [13]; at 1.2 µM 1% | [13]; at 3.7 µM 38% | [14]; at 1.2 µM 23% | [15]; [17] -256% | [16]; at 1.2 µM 6% | [16]; at 3.7 µM 48%
active: [1]; at 3.7 µM 72% | [1]; at 11.0 µM 100% | [1]; at 33.0 µM 100% | [1]; at 100.0 µM 99% | [2]; at 11.0 µM 99% | [2]; at 33.0 µM 100% | [2]; at 100.0 µM 100% | [3]; at 3.7 µM 98% | [3]; at 11.0 µM 99% | [3]; at 33.0 µM 99% | [3]; at 100.0 µM 99% | [4]; at 11.0 µM 100% | [4]; at 33.0 µM 100% | [4]; at 100.0 µM 99% | [5]; at 3.7 µM 95% | [5]; at 11.0 µM 100% | [5]; at 33.0 µM 100% | [5]; [18] 90% | [5]; at 50.0 µM 99.1% | [5]; at 100.0 µM 99% | [6]; at 3.7 µM 89% | [6]; at 11.0 µM 100% | [6]; at 33.0 µM 100% | [6]; [18] 96% | [6]; at 50.0 µM 99.2% | [6]; at 100.0 µM 97% | [7]; at 3.7 µM 71% | [7]; at 11.0 µM 99% | [7]; at 33.0 µM 99% | [7]; at 100.0 µM 100% | [8]; [18] 95% | [8]; at 50.0 µM 99.3% | [9]; at 11.0 µM 99% | [9]; at 33.0 µM 99% | [9]; at 100.0 µM 99% | [10]; [17] 98% | [10]; [18] 93% | [10]; at 50.0 µM 98.2% | [11]; [17] 98% | [11]; at 11.0 µM 99% | [11]; at 33.0 µM 99% | [11]; [18] 94% | [11]; at 50.0 µM 98.8% | [11]; at 100.0 µM 99% | [12]; at 11.0 µM 100% | [12]; at 33.0 µM 100% | [12]; at 100.0 µM 99% | [13]; at 11.0 µM 100% | [13]; at 33.0 µM 100% | [13]; at 100.0 µM 100% | [14]; at 3.7 µM 98% | [14]; at 11.0 µM 100% | [14]; at 33.0 µM 100% | [14]; at 100.0 µM 100% | [15]; [18] 93% | [15]; at 50.0 µM 98.8% | [16]; at 11.0 µM 99% | [16]; at 33.0 µM 100% | [16]; at 100.0 µM 99%

O=[N+]([O-])c1cccc2nccc(NCCCO)c12
active: [1]; at 100.0 µM 70% | [5]; [18] 79% | [5]; at 100.0 µM 70% | [7]; at 33.0 µM 75% | [7]; at 100.0 µM 91% | [8]; [18] 85% | [8]; at 50.0 µM 73.8% | [10]; [18] 91% | [14]; at 33.0 µM 79% | [14]; at 100.0 µM 86% | [15]; [18] 91% | [16]; at 3.7 µM 79% | [16]; at 11.0 µM 88% | [16]; at 33.0 µM 93% | [16]; at 100.0 µM 94%
inactive: [1]; at 1.2 µM 18% | [1]; at 3.7 µM 2% | [1]; at 11.0 µM 11% | [1]; at 33.0 µM 40% | [2]; at 1.2 µM 1% | [2]; at 3.7 µM 0% | [2]; at 11.0 µM 5% | [2]; at 33.0 µM 10% | [2]; at 100.0 µM 16% | [3]; at 1.2 µM 14% | [3]; at 3.7 µM 13% | [3]; at 11.0 µM 20% | [3]; at 33.0 µM 27% | [3]; at 100.0 µM 46% | [4]; at 1.2 µM -24% | [4]; at 3.7 µM -9% | [4]; at 11.0 µM -12% | [4]; at 33.0 µM 5% | [4]; at 100.0 µM 26% | [5]; at 1.2 µM -17% | [5]; at 3.7 µM 3% | [5]; [17] 32% | [5]; at 11.0 µM 11% | [5]; at 33.0 µM 40% | [5]; at 50.0 µM 46.3% | [6]; at 1.2 µM -20% | [6]; at 3.7 µM -12% | [6]; [17] 13% | [6]; at 11.0 µM -3% | [6]; at 33.0 µM 23% | [6]; [18] 52% | [6]; at 50.0 µM 57.7% | [6]; at 100.0 µM 68% | [7]; at 1.2 µM -9% | [7]; at 3.7 µM 4% | [7]; at 11.0 µM 34% | [8]; [17] 51% | [9]; at 1.2 µM 11% | [9]; at 3.7 µM 5% | [9]; at 11.0 µM 4% | [9]; at 33.0 µM 2% | [9]; at 100.0 µM 14% | [10]; [17] 15% | [10]; at 50.0 µM 57.9% | [11]; at 1.2 µM -12% | [11]; at 3.7 µM -13% | [11]; [17] 4% | [11]; at 11.0 µM -14% | [11]; at 33.0 µM -18% | [11]; [18] -43% | [11]; at 50.0 µM 10.1% | [11]; at 100.0 µM -9% | [12]; at 1.2 µM -27% | [12]; at 3.7 µM -26% | [12]; at 11.0 µM -19% | [12]; at 33.0 µM -22% | [12]; at 100.0 µM 6% | [13]; at 1.2 µM -26% | [13]; at 3.7 µM -7% | [13]; at 11.0 µM -3% | [13]; at 33.0 µM 5% | [13]; at 100.0 µM 30% | [14]; at 1.2 µM 8% | [14]; at 3.7 µM 38% | [14]; at 11.0 µM 62% | [15]; [17] 24% | [15]; at 50.0 µM 32.9% | [16]; at 1.2 µM 46%
